Hits are enriched below; roughly 1.6% of the tested compounds scored in any of these assays.
Yeast superoxide: caloric restriction mimetics inhibiting age-related superoxide in yeast; S. cerevisiae aged cells, superoxide DHE fluorescence; stronger effect = lower value; superoxide response (% of plate mean), % at 10 µM; 330,000 compounds, 0.18% hits; AID 2690;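 active = superoxide response under a set limit, about three screen SD below normal, cut at about 65% in these data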;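 note: yeast aged for seven days with compound at 30 °C before DHE staining; 100% = average MFI of all compound-treated wells on the plate with controls excluded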
Efflux pump inh: inhibitors of Candida antifungal efflux pumps expressed in yeast | S. cerevisiae Candida pump triplex, Nile Red efflux | inhibition, % at 10 µM | 330,000 compounds, 0.44% hits | AID 485275;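 active = plate passing quality check with inhibition over a set limit, or well fluorescence over plate mean plus 4 SD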;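 note: Nile Red retained in pooled yeast measured as flow cytometry median fluorescence; 0% = buffer negative control and 100% = Enniatin B positive control; higher means more Nile Red kept so more efflux inhibition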
ATG4B inhibitor: ATG4B (human) cysteine protease inhibition | ATG4B cleavage of LC3-PLA2, NBD-HPC fluorescence, 1 h | 340,000 compounds, 0.51% hits | Q9Y4P1 | inhibition, % at 8.33 µM; in the data active = inhibition above about 40%
GRK2 aptamer HTS: human GRK2 inhibition via aptamer displacement | inhibition of aptamer binding, % at 10 µM | 330,000 compounds, 0.59% hits | bead flow cytometry, FAM-aptamer displacement from GRK2 | AID 488847;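 active = inhibition of aptamer binding above 40%, roughly 3 SD of noise, on plates passing a quality check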;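 note: median bead fluorescence of bound FAM aptamer so fluorescent compounds give negative values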
Target sequence (P25098 whole entry, looked up): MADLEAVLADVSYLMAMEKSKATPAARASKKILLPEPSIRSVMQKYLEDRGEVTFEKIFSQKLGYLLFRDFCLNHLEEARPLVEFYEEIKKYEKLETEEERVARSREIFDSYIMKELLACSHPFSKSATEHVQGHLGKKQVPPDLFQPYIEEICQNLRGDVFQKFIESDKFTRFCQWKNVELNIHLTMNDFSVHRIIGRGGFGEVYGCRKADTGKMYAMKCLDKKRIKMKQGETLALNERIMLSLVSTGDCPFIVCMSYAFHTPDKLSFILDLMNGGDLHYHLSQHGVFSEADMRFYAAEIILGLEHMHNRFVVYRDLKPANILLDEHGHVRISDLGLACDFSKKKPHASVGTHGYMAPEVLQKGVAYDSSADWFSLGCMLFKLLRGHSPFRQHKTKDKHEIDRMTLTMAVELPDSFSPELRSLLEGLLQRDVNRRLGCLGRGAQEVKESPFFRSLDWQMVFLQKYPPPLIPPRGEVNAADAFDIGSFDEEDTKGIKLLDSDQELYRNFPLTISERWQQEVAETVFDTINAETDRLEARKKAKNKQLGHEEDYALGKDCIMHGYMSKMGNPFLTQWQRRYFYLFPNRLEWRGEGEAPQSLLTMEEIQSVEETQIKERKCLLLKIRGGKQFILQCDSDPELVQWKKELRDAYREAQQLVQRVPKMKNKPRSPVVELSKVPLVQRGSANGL
GRK2 CP1: confirmation of human GRK2 inhibitors displacing RNA aptamer | aptamer displacement, % at 10 µM | shares compounds with GRK2 aptamer HTS | AID 504451 | 2,000 compounds, 4% hits | bead-bound GRK2, FAM-aptamer displacement, flow cytometry;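 active = aptamer displacement above 40%, near three times the noise of non-fluorescent compounds, on plates passing quality checks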;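 note: negative values mostly reflect intrinsic compound fluorescence rather than true enhancement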
Aptamer quench SP: quenches fluorescent RNA aptamer, GRK2 hit artifact; shares compounds with GRK2 aptamer HTS; fluorescence response (% of DMSO), % at 10 µM; 2,000 tested, under 10 active; Carboxyfluorescein RNA aptamer on beads, flow cytometry quenching; stronger effect = lower value;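 active = compounds that quench the bead-bound fluorescent RNA probe, cutting fluorescence to under half of the solvent control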;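 note: counterscreen run without GRK2 so only probe quenching by compound is measured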
GRK2 confirm 2: human GRK2 inhibition confirmation, cherry pick 2. shares compounds with GRK2 aptamer HTS. bead-bound GRK2, FAM-aptamer displacement, flow cytometry. inhibition of aptamer binding, % at 10 µM. 360 tested, under 10 active. AID 504782;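 active = inhibition of aptamer binding above 40%, about triple the noise seen with nonglowing compounds, on plates passing quality control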;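 note: negative values mostly come from compounds that fluoresce themselves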
FAM quench CP2: aptamer fluorescence quenching in GRK2 counter-screen. shares compounds with GRK2 aptamer HTS. AID 588494. 360 tested, under 10 active. carboxyfluorescein RNA aptamer beads, flow cytometry quenching; stronger effect = lower value. fluorescence response vs DMSO, % at 10 µM;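 active = response vs DMSO under 50%, meaning signal dropped by over half, treated as fluorescence quencher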;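 note: labelled aptamer on streptavidin beads without GRK2 as a quench counter-screen; 100% = bead fluorescence of DMSO wells and lower means quenching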
Numbers without * were called inactive; · = not tested or not shown.

SMILES	Yeast superoxide	Efflux pump inh	ATG4B inhibitor	GRK2 aptamer HTS	GRK2 CP1	Aptamer quench SP	others
CC1Sc2ccc(S(=O)(=O)CCC(=O)Nc3ccccn3)cc2NC1=O (configuration not stated)	112	0	-3	0	·	·
O=C(CNC(=O)c1cccc(Cl)c1)NCC(c1cccs1)N1CCOCC1 (configuration not stated)	111	0	4	0	·	·
COc1ccc(NC(=O)N(C)C[C@H]2Oc3ccc(NC(=O)CCC(F)(F)F)cc3C(=O)N([C@H](C)CO)C[C@@H]2C)cc1	131	1	-14	73*	·	·	GRK2 confirm 2=8;FAM quench CP2=101
CC(C)CNC(=O)/C=C/C=C/CCCC/C=C/c1ccc2c(c1)OCO2	89	0	-9	0	·	·
Cc1ccc(NC(=O)CSC2=C(C#N)C(c3ccco3)C3=C(CCCC3=O)N2)cc1 (configuration not stated)	91	0	-25	57*	0	94
N#CCSc1nc2sc3c(c2c(=O)n1C1CCCCC1)CCCC3	93	0	-8	2	·	·
CC(=O)N1CCc2cc(C(=O)CN3CCN(c4ccccc4F)CC3)ccc21	100	0	-21	0	·	·
CC(=O)NCCNc1nc2c(-c3cccc(C)c3)nnn2c2ccccc12	98	1	-2	65*	15	105
COc1ccccc1NC(=O)NCCCl	97	0	-1	60*	·	·	GRK2 confirm 2=-31;FAM quench CP2=98
N/C(=N\OC(=O)Cc1ccccc1)c1cccnc1	118	1	1	0	·	·
CCCC(=O)Nc1nnc(S(=O)(=O)N(CC)c2ccccc2)s1	108	1	5	0	·	·
CCn1cc(C(=O)NCC(OC)OC)c(=O)c2cc(S(=O)(=O)N3CCOCC3)ccc21	98	0	-4	45*	0	98
Cc1nc(SCC(=O)NCc2ccco2)[nH]c(=O)c1C	92	0	-10	8	·	·	GRK2 confirm 2=-26;FAM quench CP2=103
OCC1(CCCc2ccccc2)CCN(Cc2cnc(N3CCOCC3)s2)CC1	92	0	24	0	-2	94
CC(=O)c1cccc(NC(=O)COC(=O)c2n[nH]c3ccccc23)c1	85	0	-9	0	·	·
COc1ccc(CCNC(=O)C(NS(=O)(=O)c2ccc3c(c2)CCN3C(C)=O)C(C)C)cc1OC (configuration not stated)	102	0	·	4	·	·
O=C(CCS(=O)(=O)c1ccc(Br)cc1)N1CCN(c2ccccc2)CC1	107	0	-2	29	·	·
O=C(N/N=C\c1cc([N+](=O)[O-])ccc1N1CCOCC1)c1ccccn1	112	0	-8	89*	10	101
CCCn1c(=O)c2sccc2n2c(CCCC(=O)NCc3ccco3)nnc12	93	0	3	70*	13	100
CCSc1nc2sc3c(c2c(=O)n1CC)CCC3	104	0	39	3	·	·	GRK2 confirm 2=16;FAM quench CP2=99
Cc1ccc(CC2(O)CC(C)N(C)CC2C)c(C)c1 (configuration not stated)	95	0	-7	56*	-1	104
CC1(c2nnc(Cc3ccccc3)o2)CC(c2ccc(OC(F)(F)F)cc2)=NO1 (configuration not stated)	97	0	-2	0	·	·
O=C(Cn1cnc2ccccc2c1=O)Nc1nnc(SCc2ccc(Cl)cc2)s1	108	0	0	0	·	·
CCCSc1nnc(-c2c[nH]c3ccccc23)n1CC	102	0	22	0	·	·
Cc1ccc2nc(N/N=C/c3ccccc3C#N)nc(-c3ccccc3)c2c1	104	-4	7	0	·	·
COC(=O)c1ccccc1N1C(=O)[C@@H]2C(c3ccc(F)cc3)=NO[C@@H]2C1=O	77	0	-3	0	·	·	GRK2 confirm 2=0;FAM quench CP2=101

High-throughput results (PubChem BioAssay)
